Shn3 3UTR inh: reduces Shn3 3'UTR luciferase signal in osteoblasts. Clone20 osteoblast Shn3 3'UTR firefly luciferase, 24 h. inhibition, % at 12.5 µM. 0.52% of 360,000 active. AID 588674;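 active means mean inhibition of at least 75% with every replicate also reaching 75%; inconclusive means mean inhibition at least 75% but some replicate below; inactive means mean inhibition below 75%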;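 further: 0% = median of neutral control wells and 100% = pilot-screen positive control compound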
PfHsp90 yeast 2: reduces growth (ATP signal) of yeast expressing P. falciparum Hsp90 | S. cerevisiae expressing PfHsp90, BacTiter-Glo ATP, 48 h; yeast lacking PDR1 and PDR3 efflux regulators | inhibition, % at 9.4 µM | 0.32% of 310,000 active | AID 504621;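 active means every replicate shows inhibition above about 80%, whatever the replicate mean, limit read from the data; inconclusive means mean inhibition reaches the set limit but some replicate falls short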;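 further: 0% = DMSO neutral controls and 100% = 20 µM radicicol positive controls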
Beta cell apopt: blocks beta cell apoptosis. 0.8% of 300,000 active. INS-1E cytokine-induced death, ATP luminescence, 48 h; percent of positive-control rescue, neutral wells zero. protection from apoptosis, % (no concentration beside the values). AID 435005;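 active means Every replicate reaches about 75%, or at least half do and their mean reaches it too, limit read from the data; inconclusive means At least half of replicates reach the limit but their mean does not; inactive means Under half of replicates reach the limit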;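 further: 0% = cytokine-treated negative control wells and 100% = positive control rescue; higher means more ATP so stronger rescue from cytokine killing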
Calb FLC: affects C. albicans growth with fluconazole; C. albicans CaCi-2 (fluconazole-resistant clinical isolate) + fluconazole, Alamar Blue growth, 48 h; growth inhibition, % (concentration not given with the values); 0.57% of 300,000 active; AID 1979;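 active means growth inhibition above about 58% in most replicates, limit read from the data, passing the limit was not always enough; inconclusive means exactly half the replicates above a set limit; inactive means most replicates below a set limit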;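 further: all wells also contain fluconazole at 8 µg/ml as a sub-toxic cotreatment; 0% = median of DMSO wells and 100% = median of geldanamycin control wells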
CSC inhib: cancer stem cell inhibition; inhibition, % at 7.5 µM; cancer stem cell-like cells viability, luminescence; 1.1% of 300,000 active; AID 2717; in the data active means inhibition above about 75%; inconclusive means no clear call, values can overlap the other calls; tested in HMLE shEcad cells
Numbers without * were called inactive; ? = inconclusive; . = not tested or not shown. The list is not random: actives were taken first. Their share in the collection is about 2.2%.

SMILES | Shn3 3UTR inh | PfHsp90 yeast 2 | Beta cell apopt | Calb FLC | CSC inhib
COc1cc(NC(=O)c2ccco2)c(C(=O)OCC(=O)c2c[nH]c3ccccc23)cc1OC | 15.0 | -11.4 | 42.6 | 0.5 | 82.8*
COc1cccc2sc3ccc(C#CC4(N)CCCCC4)cc3c(=O)c12 | -46.2 | -10.8 | 10.3 | -11.9 | 47.4
Cc1nc2c(O)c3c(c(O)c2nc1C)C1C=CC3CC1 | 97.1* | -12.9 | . | . | .
CCOC(=O)[C@H]1[C@H]2COc3ccc(OC)cc3[C@@H]2N2C(=O)CN(Cc3ccccc3)C(=O)[C@@]12C | -14.2 | -14.8 | 3.8 | . | 7.3
Clc1ccc(-c2ccccc2)nn1 | -11.1 | . | 1.6 | 6.8 | -0.1
COc1ccccc1-c1cn[nH]c1-c1ccc(OCc2ccccc2F)cc1O | -0.3 | ? | 7.5 | -5.4 | 93.4*
COc1c(Cl)c(=O)oc2ccc(Cl)cc12 | -11.3 | . | . | . | .
CC(=O)c1ccc(N2CCN(c3ccc(S(=O)(=O)NCCN(C)C)cc3[N+](=O)[O-])CC2)cc1 | 22.5 | -15.7 | 8.2 | -5.6 | 36.4
CC(=O)c1coc2c1cc(O)c1ccccc12 | -39.4 | . | -0.4 | 21.0 | 27.6
Cc1cc(C)c(S(=O)(=O)Nc2ccc3c4c(cccc24)CC3)c(C)c1 | 30.2 | -9.0 | 14.5 | 9.0 | 92.5*
Cc1nc(C2CCC3C4CCC5=CC(=O)CC[C@]5(C)C4CC[C@]23C)cs1 (some centres not stated) | . | . | 101.3* | 7.5 | 86.2*
Oc1c(C(Nc2cccc(C(F)(F)F)c2)c2ccncc2)ccc2cccnc12 (configuration not stated) | 97.1* | 103.8* | 78.8* | 92.7* | 54.3
CC1(C)Cc2c(C#N)c(NC3CCCCC3)nc(-c3ccco3)c2CO1 | -41.9 | 13.4 | -3.5 | 21.2 | 77.4*
Cc1ccc([N+](=O)[O-])cc1NC(=O)C1CCCC1 | 12.2 | -0.2 | . | 96.2* | -6.3
Cc1cc(C)c(C#N)c(N2CCOCC2)n1 | -5.5 | 9.4 | 1.0 | 22.2 | -7.6
O=C(CCNS(=O)(=O)c1ccc2nsnc2c1)N1CCN(c2ccncc2)CC1 | -1.6 | -2.2 | -9.7 | . | 40.7
COC(=O)Nc1nc2ccc(-c3n[nH]c(=O)c4ccccc34)cc2[nH]1 | 0.7 | -19.4 | -4.1 | -1.8 | 103.9*
O=C(CN1C(=O)NC(c2ccccc2)(c2ccccc2)C1=O)NCCNCCO | -50.0 | 3.2 | . | -4.3 | -7.0
CC(C)CNC(=O)c1cccc(NC(=O)c2ccc3c(c2)C(=O)N(C)C3=O)c1 | -7.7 | 7.2 | -2.6 | 3.8 | -19.3
CC1(c2ccccc2Cl)NC(=O)N(CC(=O)NCc2ccc3c(c2)OCO3)C1=O (configuration not stated) | -13.7 | -31.9 | -1.0 | -16.8 | .
COc1cc2c3c(n(C)c(=O)c2cc1OC)-c1cc2c(cc1C3=O)OCO2 | 9.9 | -57.5 | . | . | .
S=C1SCN(Cc2ccccc2)CN1Cc1ccccc1 | -10.8 | -18.0 | . | 31.8 | .
NNC(=O)c1cc(-c2cccs2)nc2ccccc12 | -0.8 | 15.2 | -3.6 | 104.0* | 1.1
COc1ccc(-c2cn[nH]c2-c2ccc(OCc3ccccc3)cc2O)cc1OC | 27.3 | 5.3 | 6.7 | 15.8 | 43.5
CC(C)OC(=O)c1ccc(NCc2cc(O)ccc2O)cc1 | 95.2* | 87.3* | . | . | .
SMILES | Shn3 3UTR inh | PfHsp90 yeast 2 | Beta cell apopt | Calb FLC | CSC inhib
O=C(O)CCCn1c(O)c(C=C2N=c3ccccc3=N2)sc1=S | 10.3 | -32.2 | -7.0 | 5.6 | 10.9
Clc1ccc(Cn2ncc3c(NCc4ccccc4)ncnc32)c(Cl)c1 | . | . | -10.7 | -10.6 | 76.8*
COc1cc(OC)cc(-c2sc3ccc(OC)cc3c2C#CC2(N)CCCCC2)c1 | -4.5 | -2.3 | 6.5 | . | 104.0*
CNC[C@H](Cc1cccc2ccccc12)NC[C@H](CCSC)NCC1CCC(C(C)(C)C)CC1 (some centres not stated) | . | . | -0.7 | . | 90.3*
CCSc1ccc2cc(OC)ccc2[n+]1CC | 27.2 | 13.8 | -1.4 | 75.4* | -2.4
S=C1SCN(Cc2cccnc2)CN1Cc1cccnc1 | -5.0 | 85.1* | . | -6.4 | 54.6

Compound activity: PubChem BioAssay, Broad Institute
